Source: PubChem (several laboratories)
Hits are enriched below; roughly 2.8% of the tested compounds scored in any of these assays.
CF NFkB inh = blocks PAF-induced NF-kB reporter in cystic fibrosis cells. KKLEB NF-kB-GFP reporter, GFP fluorescence overnight. 360,000 tested, 0.86% active. AID 588850. inhibition, % at 5 µM;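 active = at least 50% inhibition at 5 µM, scaled per plate between neutral and stimulator controls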;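 note: PAF is a Pseudomonas aeruginosa culture filtrate used as stimulus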
HIF-2a block = HIF-2a inhibition; 786-0 RCC cells HIF-2a reporter, luciferase luminescence, overnight; inhibition, % at 18.8 µM; 360,000 tested, 0.72% active; AID 624352;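 active = inhibition of the luminescence signal of 40% or more relative to plate controls, in a single-dose primary screen at 18.75 µM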
MITF TRPM1 inh = reduces MITF-dependent TRPM1 promoter luciferase signal. inhibition, % at 12.5 µM. 330,000 tested, 0.83% active. SK-MEL-5 TRPM1 promoter luciferase, 24 h;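 active = mean inhibition across replicates of 60% or more, whatever share of single replicates reaches that level; inconclusive = some that reach 60%, reason not given; inactive = mean inhibition across replicates below 60%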
Peg3 prom inh = reduces Peg3 promoter-driven luciferase expression in HeLa; HeLa PEG-Prom luciferase reporter, luminescence, overnight; AID 588405; inhibition, % at 20 µM; 360,000 tested, 1.7% active;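 active = inhibition of at least 50% at 20 µM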
KKLEB tox = counter-screen for CF NF-kB inhibitors: cytotoxicity; 360,000 tested, 0.36% active; activity change (cytotoxicity), % at 5 µM; KKLEB CF airway cells viability, ATPlite luminescence, overnight; stronger effect = lower value; cells stimulated with P. aeruginosa culture filtrate;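 active = corrected activity change at or below -50% at 5 µM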
Shn3 3UTR inh = Schnurri-3 reporter inhibition in Clone20 osteoblasts; Clone20 osteoblast Shn3 3'UTR firefly luciferase, 24 h; inhibition, % at 12.5 µM; 360,000 tested, 0.52% active;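 active = mean inhibition of at least 75% with every replicate also reaching 75%; inconclusive = mean inhibition at least 75% but some replicate below; inactive = mean inhibition below 75%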
Hits are given with their value; i = inactive; ? = inconclusive; nt = no result given.

SMILES	CF NFkB inh	HIF-2a block	MITF TRPM1 inh	Peg3 prom inh	KKLEB tox	Shn3 3UTR inh
CC(=NNC(=S)N1CC2CCC(CC2)C1)c1ccccn1	i	i	nt	i	i	86
Cc1cc(Sc2nnc(/N=C/N(C)C)s2)c2ccccc2n1	58.6	i	i	i	i	i
CC(N)c1csc(Nc2ccc(C(=O)c3ccccc3)cc2)n1 (stereo not drawn)	i	i	nt	i	i	i
Cc1ccc2c(c1)c1c(n2CC(O)CNC2CCCCC2)CCCC1 (stereo not drawn)	i	i	i	101.5	i	i
COc1ccc(NC(=O)C2(C)CCN2Cc2ccc(OC(F)(F)F)cc2)cc1OC (stereo not drawn)	i	i	nt	i	i	i
COc1ccccc1-c1nnc2sc(-c3ccc(N(C)C)cc3)nn12	52.6	i	i	i	i	i
CCN(CC)S(=O)(=O)c1ccc2c(c1)nc(CCC(=O)Nc1ccccc1Cc1ccccc1)n2CC	i	i	i	i	i	i
O=C(Nc1nc(-c2ccccc2)cs1)c1ccc2c(=O)n3c(nc2c1)CCCCC3	i	i	i	74	i	i
CCCn1c(NC(=O)c2ccc(Cl)c(S(=O)(=O)N3CCCC3)c2)nc2ccccc21	i	i	i	53	i	91
CNc1ccccc1C(C)(C)c1cc(-c2cccc(Br)c2)no1	i	i	i	i	i	86
NC(=O)c1nnn(-c2nonc2N)c1-c1ccc([N+](=O)[O-])cc1	i	i	i	i	i	i
CC1(C)OC2CC3C4CCC5=CC(=O)CCC5(C)C4(F)C(O)CC3(C)C2(C(=O)CO)O1 (stereo not drawn)	96	i	i	i	i	i
O=C(CSc1nnc(CNC(=O)c2ccco2)o1)Nc1ccccc1F	i	i	i	i	i	i
CCCCCCCCNS(=O)(=O)CCNCc1ccc(OC)cc1	i	i	i	61.1	i	i
CCCCNc1c(-c2ccc(OC)c(SC(C)CC)c2)nc2ccc(C)cn12 (stereo not drawn)	i	i	i	100	i	i
CC(=O)Nc1cccc(-c2ccnc3c2CC(C)(C(=O)NCC2CC2)O3)c1 (stereo not drawn)	i	i	nt	i	i	i
O=C(N/N=C/c1sc(N2CCOCC2)nc1-c1ccccc1)c1ccccc1Cl	i	i	i	i	i	i
CCCN1CCc2c(sc(NC(=O)Cc3ccc(F)cc3)c2C(N)=O)C1	i	i	i	i	i	i
CC(C)(C)C(=O)CSc1ccc(S(=O)(=O)N2CCN(Cc3ccccc3)CC2)cn1	i	i	i	i	i	i
Cc1ccc(C(=O)NCCN(C)C)c(C)c1	i	i	i	i	i	i
COc1ccc2[nH]c(=O)c(CN(Cc3cccs3)S(=O)(=O)c3cccc4nsnc34)cc2c1	98	i	i	66	-53	i
CCCCN(C(=O)c1ccccc1F)c1c(N)n(CCC)c(=O)[nH]c1=O	i	i	i	73.2	i	i
CCOC(=O)C1=C(C)N=C2SCCC(=O)N2C1c1sccc1C (stereo not drawn)	i	i	i	i	i	i
Cc1ccc(S(=O)(=O)N(CCCO)CC(O)CON=C2c3ccccc3-c3ccccc32)cc1 (stereo not drawn)	i	i	i	51.8	i	i
Cc1cc(NC(=O)CCCSc2nc(-c3ccco3)cc(C(F)(F)F)n2)no1	i	i	i	i	i	i
SMILES	CF NFkB inh	HIF-2a block	MITF TRPM1 inh	Peg3 prom inh	KKLEB tox	Shn3 3UTR inh
CCc1nnc(NC(=O)c2ccc(S(=O)(=O)N3CCc4ccccc4C3)cc2)s1	i	i	i	i	i	i
CCNC(=O)CC1SC(=Nc2ccc(C)c([N+](=O)[O-])c2)N(C)C1=O (stereo not drawn)	i	i	nt	i	i	i
CCOc1cc(/C=C2\C(=O)ON=C2c2ccccc2)cc(Br)c1O	i	78.7	i	i	i	i
CCOC(=O)C1(C)CCN1C(=O)c1cncc(Br)c1 (stereo not drawn)	i	i	nt	i	i	i
COC(=O)c1ccc(CN(c2ccccn2)S(=O)(=O)c2ccccc2)cc1	i	i	i	i	i	i
c1ccc(CN2CCN(c3ncnc4c3[nH]c3ccccc34)CC2)cc1	i	i	i	55.8	i	i
CC(=O)NC(c1ccc([N+](=O)[O-])cc1)c1c(O)ccc2ccccc12 (stereo not drawn)	i	i	i	i	i	i
CC(C)(C)OC(=O)NCc1ccc(NC(=O)c2nc[nH]c2C(=O)NCCCCCCNC(=O)c2[nH]cnc2C(=O)Nc2ccc(CNC(=O)OC(C)(C)C)cc2)cc1	88	i	i	101	-83	i
COc1ccc2cc3cc(C(=O)NCCc4ccc(OC)c(OC)c4)oc3nc2c1	i	i	65	53	i	i
CC1CCN(Cc2c(C(=O)N/N=C/c3cc(Cl)ccc3O)nnn2-c2nonc2N)CC1	i	i	i	75.9	i	90.1
